This is an account of results in PubChem BioAssay (Tox21).

For assay [1], the target named is Thyrotropin receptor (Homo sapiens) (UniProt P16473). Put plainly: qHTS assay to identify small molecule agonists of the thyroid stimulating hormone receptor (TSHR) signaling pathway (AID 1224843). Also: nearly all actives have a fitted effect of over 45% in size. An outline of the steps: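 Cell line HEK293 with TSHR; density 800/well. Exposure 30 min RT. Readout HTRF cAMP (cAMP-d2/anti-cAMP-cryptate), 1 h RT before reading.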

The nature of assay [2]: qHTS assay to identify small molecule agonists of the hypoxia (HIF-1) signaling pathway - cell viability counter screen (AID 1224844). Also: nearly all actives have a fitted effect of over 50% in size. Also: potency is read from the fitted curve at half-maximal effect. An outline of the steps: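 Multiplexed with the HRE beta-lactamase assay, this viability read used CellTiter-Glo luminescence (30 min, RT) on HRE-bla ME-180 cells treated 17 hrs with compounds in 0.5% dialyzed FBS medium.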
Assay [3] in a line: qHTS assay to identify small molecule agonists of the hypoxia (HIF-1) signaling pathway (AID 1224846; active = well fitted activation curve with a large enough effect in the signal ratio in the repeat runs, not every such curve was filed as active; the % refers to the signal ratio). A digest of the protocol:
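Hypoxia-pathway activation was scored as increased beta-lactamase from an HRE-controlled reporter in ME-180 cells; plated at 2,000 cells per well with 0.5% dialyzed FBS, they were exposed 17 hrs to compounds and then given CCF4-AM.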

A short description of assay [4]: qHTS assay to identify small molecule agonists of H2AX - cell viability counter screen (AID 1224847). Also: nearly all actives have a fitted effect of over 30% in size. Also: potency is read from the fitted curve at half-maximal effect. A digest of the protocol: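 After overnight plating of 1000 CHO-K1 cells per well, a 15-concentration compound series was applied for 3 hr at 37C. Luminescence from CellTiter-Glo, read following 30 min at room temperature, reflected cell viability.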
For orientation: qHTS replaces the single test concentration by a dilution series.

The nature of assay [5]: qHTS assay to identify small molecule agonists of the estrogen related receptor (ERR) signaling pathway from Tox21 library (AID 1224849). Also: nearly all actives have a fitted effect of over 15% in size. Conditions: ERR reporter cell line, ONE-Glo luciferase, 18 h; at 92.4 µM (top of the series) unless noted. A digest of the protocol:
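Six hours post-seeding at 37 C/5% CO2, ERR cells receive DMSO-solubilised compounds; after 18 h at 37 C, ONE-Glo reagent is applied and luminescence recorded.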

Assay [6] can be described thus: qHTS RealTime-Glo MT Cell Viability Assay in HepG2 cells - 24 hour (AID 1224867; active = well fitted curve in the direction sought with a large enough effect in the repeat runs; an effect the other way counts as inactive or inconclusive; also: nearly all actives have a fitted effect of over 50% in size). An outline of the steps: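 HepG2 suspension premixed with RealTime-Glo reagents is plated at 600 cells per well and left 5 h at 37 C/5% CO2. Compounds in DMSO then go in, and bioluminescence reflecting viable cell number is recorded over 40 h.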
Assay [7] in a line: qHTS RealTime-Glo MT Cell Viability Assay in HEK293 cells - 32 hour (AID 1224868; active = well fitted curve in the direction sought with a large enough effect in the repeat runs; an effect the other way counts as inactive or inconclusive; also: nearly all actives have a fitted effect of over 50% in size; also: potency is read from the fitted curve at half-maximal effect). An outline of the steps: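 Reads taken at 0, 8, 16, 24, 32 and 40 h from the same wells. HEK293 cells (600/well) carried RealTime-Glo reagents from seeding, with compound added after a 5 h settle at 37 C.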
A short description of assay [8]: A CellTox Green Cytotoxicity Assay to monitor cytotoxicity in HEK293 cells - 0 hour (AID 1224869; active = well fitted curve in the direction sought with a large enough effect in the repeat runs; an effect the other way counts as inactive or inconclusive; also: nearly all actives have a fitted effect of over 50% in size). An outline of the steps:
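Seeding of HEK293 cells together with cytotoxicity dye preceded a 5 h incubation at 37 C/5% CO2. Test compounds in DMSO were then added and fluorescence monitored across 40 h.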

Assay [9] in a line: qHTS assay to identify small molecule antagonists of the estrogen related receptor (ERR) signaling pathway from Tox21 library (AID 1224848; active = well fitted curve in the direction sought with a large enough effect in the repeat runs; an effect the other way counts as inactive or inconclusive; also: nearly all actives have a fitted effect of over 50% in size). A digest of the protocol:
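Screening used an ERR reporter line supplied by NTP, exposed for 18 h at 37 C to library compounds delivered in DMSO. Signal was luciferase luminescence developed with ONE-Glo at room temperature for 30 min.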

A short description of assay [10]: qHTS assay to identify small molecule agonists of H2AX (AID 1224845; active = well fitted activation curve with a large enough effect in the signal ratio in the repeat runs, not every such curve was filed as active; the % refers to the signal ratio). A digest of the protocol:
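Wild-type CHO-K1 cells plated overnight, then exposed 3 hr at 37C to compounds at 15 concentrations (0.76% DMSO). Lysed, then HTRF anti-pH2AX(S139)-cryptate/anti-H2AX-d2 detection after 24 hr at room temperature; emissions 665 and 620 nm.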

Each structure is given as a SMILES string. Unmarked numbers belong to inactive results. Results filed as inconclusive are left out. The source made the active and inactive calls. Unless noted, calls follow the shape of the full dose curve.
% is scaled to controls: 0 for no effect and ±100 for the full control effect.

Chain of Thyrotropin receptor (Homo sapiens) (P16473 whole entry, looked up): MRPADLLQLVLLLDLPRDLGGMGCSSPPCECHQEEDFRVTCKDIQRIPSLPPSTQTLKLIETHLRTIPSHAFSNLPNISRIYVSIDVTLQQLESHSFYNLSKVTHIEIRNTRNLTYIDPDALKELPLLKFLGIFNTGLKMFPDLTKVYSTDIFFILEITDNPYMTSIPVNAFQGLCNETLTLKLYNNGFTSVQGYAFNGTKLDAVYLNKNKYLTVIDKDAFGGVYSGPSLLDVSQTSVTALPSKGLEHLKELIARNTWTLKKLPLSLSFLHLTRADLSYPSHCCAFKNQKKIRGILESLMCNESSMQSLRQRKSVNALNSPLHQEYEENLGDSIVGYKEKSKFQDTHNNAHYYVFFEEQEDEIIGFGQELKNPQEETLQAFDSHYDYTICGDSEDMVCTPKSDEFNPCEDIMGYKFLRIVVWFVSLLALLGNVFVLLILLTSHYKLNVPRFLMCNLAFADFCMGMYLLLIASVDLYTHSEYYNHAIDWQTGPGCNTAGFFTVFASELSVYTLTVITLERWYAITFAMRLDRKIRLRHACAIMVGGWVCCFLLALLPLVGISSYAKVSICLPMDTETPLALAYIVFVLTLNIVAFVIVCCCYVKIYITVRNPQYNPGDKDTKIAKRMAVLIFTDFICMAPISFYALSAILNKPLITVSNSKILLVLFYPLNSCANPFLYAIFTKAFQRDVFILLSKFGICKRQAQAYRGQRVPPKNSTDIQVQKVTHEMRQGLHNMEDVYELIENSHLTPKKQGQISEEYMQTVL

As for `C[C@@]12CCC[C@H]1[C@@H]1CC[C@H]3C[C@@H](O)CC[C@]3(C)[C@H]1CC2`, the Potency entry in assay [1], in assay [2], in assay [4], in [6], in assay [7] and in assay [8] was “inactive” in each case. Besides, the call in assay [3] was inactive. Also, in assay [5], the activity change, positive = activation is -6.1% [at 42.5 µM].

Consider `CS(=O)(=O)c1ccc(-c2cn3ccccc3n2)cc1`, for which the Potency entry in assay [1], in assay [9] and in assay [8] was “inactive” in each case. Also, in [2], the Potency was 23.9 µM (active). Besides, the call in assay [3] was inactive.

For the compound `O[C@@H]1CO[C@H]2[C@@H]1OC[C@@H]2O`, the Potency result in assay [1], in assay [2], in assay [6], in assay [7] and in [8] was “inactive” throughout. For the same compound, the outcome in assay [3] was inactive.

`CCOC(=O)C1=C(C)NC(C)=C(C(=O)OC)C1c1cccc(Cl)c1Cl` (centres undefined): the Potency result in [1], in [2], in assay [4] and in assay [8] was “inactive” each time. Besides, the call in assay [3] was inactive. Besides, in assay [5], the activity change, positive = activation was -28.7% [at 42.5 µM].

`c1ccc2c(c1)CCc1ccccc1N2`: the Potency entry in assay [1], in assay [2], in assay [6], in [7] and in [8] was “inactive” each time. In assay [3], the result was inactive. Also, the Potency in assay [4] is 101 µM (active).

In the case of `O=c1c(O)c(-c2ccc(O)cc2)oc2cc(O)cc(O)c12`, the Potency entry in assay [1], in assay [2], in assay [6], in assay [7] and in assay [8] was “inactive” throughout. The activity change, positive = activation in [5] was 4.05% [at 42.5 µM].

On to `CN1CCCC(n2nc(Cc3ccc(Cl)cc3)c3ccccc3c2=O)CC1` (centres undefined), for which the Potency entry in [1], in [4] and in assay [8] was “inactive” each time. In addition, the figures for the Potency in assay [2] and in assay [7] were 21.3 µM (active) and 9.52 µM (active), respectively. Moreover, the result in assay [3] was inactive. The activity change, positive = activation in [5] is -15.1% [at 42.5 µM].

For the compound `CCC1CO1` (centres undefined), the Potency result in assay [1], in assay [2], in assay [4], in assay [6], in assay [7] and in [8] was “inactive” each time. Moreover, the compound was classed as inactive in assay [3].

On to `C/C=C(/C(=C/C)c1ccc(O)cc1)c1ccc(O)cc1`, for which the Potency result in assay [1], in assay [2], in assay [6] and in [8] was “inactive” throughout.

On to `CCCCN1CCCC1C(=O)Nc1c(C)cc(C)cc1C` (centres undefined), for which the Potency result in [1], in [2], in assay [4], in assay [6] and in [8] was “inactive” each time. In assay [3], the call was inactive.

Regarding `O=C(O)c1ccc(OCCCOc2ccc(C(=O)O)cc2)cc1`, the Potency result in [1], in assay [2], in assay [4], in assay [9], in assay [6] and in assay [7] was “inactive” in each case. In [8], the Potency entry was “inactive”. Further, in assay [3], the call was inactive. For the same compound, in assay [5], the activity change, positive = activation is 7.07% [at 42.5 µM].

Turning to `CC(CCC(=O)O)C(=O)O` (centres undefined), the Potency result in [1], in [2], in assay [4], in [9], in [6] and in assay [7] was “inactive” throughout. Besides, the Potency entry in [8] was “inactive”. For the same compound, the activity change, positive = activation in assay [5] is 3.47%.

For `CC(=O)OCC(=O)NCCCOc1cccc(CN2CCCCC2)c1`, the Potency entry in assay [1], in [10], in [4], in assay [9], in assay [6] and in assay [7] was “inactive” each time. The Potency result in assay [8] is “inactive”. Also, in assay [3], the compound was called inactive. In addition, the activity change, positive = activation in assay [5] is 4.2% [at 42.5 µM].

`O=C(Nc1cccc2c(=O)cc(-c3nn[nH]n3)oc12)c1ccc(OCCCCc2ccccc2)cc1`: the Potency entry in [1], in assay [6], in [7] and in [8] was “inactive” each time. Also, in assay [2], the Potency is 5.35 µM (active).

For `Cc1ccc(CO)cc1`, the Potency result in [1], in assay [2], in assay [4], in assay [6], in assay [7] and in assay [8] was “inactive” throughout. Also, in assay [3], the compound was called inactive.

With `CCOC(C)=O`, the Potency result in assay [1], in assay [2], in [6], in assay [7] and in [8] was “inactive” throughout. In addition, the result in assay [3] was inactive.

In the case of `Cc1c(C)c2c(c(C)c1OC(=O)CCC(=O)OCCO)CC[C@@](C)(CCC[C@H](C)CCC[C@H](C)CCCC(C)C)O2`, the Potency entry in assay [1], in [2], in [4], in [6], in [7] and in [8] was “inactive” each time. In assay [3], the outcome was inactive. For the same compound, the activity change, positive = activation in [5] was -48.8% [at 42.5 µM].
